Bioassay records: PubChem, National Center for Advancing Translational Sciences (NCATS)
The list is not random: actives were taken first. Their share in the collection is about 2.3%.
ALOX12 inh: Primary qHTS assay for inhibitors of human arachidonate 12S-lipoxygenase (ALOX12): Round 2; purified 12hLO, xylenol orange hydroperoxide absorbance; AID 1671190, 2021; Potency, µM (titrated, usually from 108 µM), without a hit: top-dose activity change, negative = inhibition, hits mostly inhibitors; Polyunsaturated fatty acid lipoxygenase ALOX12 (Homo sapiens), P18054; 580,000 compounds, 1.1% hits; further: on the % scale 0 is the no-effect control and ±100 the full control effect
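Hydroperoxide product was detected by ferrous iron/xylenol orange as the 573 to 405 nm absorbance ratio. Arachidonic acid at 40 uM (final) was turned over for 30 min at room temperature by 150 nM human 12hLO, pH 7.0 Hepes buffer, after 15 min compound preincubation.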
PTHR1 agonist: qHTS for PTHR1 Agonists: Primary Screen; Parathyroid hormone/parathyroid hormone-related peptide receptor (Homo sapiens), Q03431; HEK293 GP2 PTHR1 cells, GloSensor cAMP luminescence, 1 h; Potency, µM (top dose mostly 115 µM), for inactives: at the highest dose activation, usual class: activators; 410,000 compounds, 0.075% hits; AID 743266, 2014; further: nearly all actives have a fitted effect of over 55% in size
Target sequence (Q03431 whole entry, looked up): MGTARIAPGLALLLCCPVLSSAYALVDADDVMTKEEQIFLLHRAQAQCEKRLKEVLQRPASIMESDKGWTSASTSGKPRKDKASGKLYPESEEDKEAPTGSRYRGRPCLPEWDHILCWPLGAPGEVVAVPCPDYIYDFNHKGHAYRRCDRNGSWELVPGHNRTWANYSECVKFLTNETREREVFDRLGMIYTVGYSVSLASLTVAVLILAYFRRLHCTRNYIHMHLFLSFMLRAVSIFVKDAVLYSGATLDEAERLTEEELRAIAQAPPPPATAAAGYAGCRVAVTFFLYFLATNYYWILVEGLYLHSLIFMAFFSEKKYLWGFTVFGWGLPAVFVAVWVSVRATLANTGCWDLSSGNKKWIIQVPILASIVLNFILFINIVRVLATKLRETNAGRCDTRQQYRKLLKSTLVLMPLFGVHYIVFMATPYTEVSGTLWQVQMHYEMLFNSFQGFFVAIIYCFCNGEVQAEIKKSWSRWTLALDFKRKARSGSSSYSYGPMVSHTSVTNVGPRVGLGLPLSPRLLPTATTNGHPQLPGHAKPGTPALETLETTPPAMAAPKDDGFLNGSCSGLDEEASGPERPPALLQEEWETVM
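HEK-293-derived GP2 cells expressing PTHR1 and a GloSensor cAMP reporter, 3,000/well, plated overnight, given luciferin plus IBMX (each 0.5 mM as added) for 1 h at 37 °C, then compound for 1 h at 37 °C. Luminescence was read after 15 min at room temperature.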
GLP-1R agonist: qHTS of GLP-1 Receptor Agonists; HEK293 GLP-1R CRE-luciferase, luminescence, 4-6 h; cells express a hypersensitive GLP-1R form; Potency, µM (titrated, usually from 45.6 µM), for inactives: top-dose activation, hits mostly activators; 380,000 compounds, 0.007% hits; AID 624172, 2012; further: % of control where 0% means no effect
GLP-1R inv ag: qHTS of GLP-1 Receptor Inverse Agonists (Inhibition Mode) | 410,000 compounds, 1.6% hits | AID 624417, 2012 | HEK293 GLP-1R CRE-luciferase, luminescence, 24 h; GLP-1R form is constitutively active | Potency, µM (top dose mostly 38.3 µM), inactives show at the top dose activity change, negative = inhibition, hits mostly inhibitors | Glucagon-like peptide 1 receptor (Homo sapiens), P43220; further: on the % scale 0 is the no-effect control and ±100 the full control effect; nearly all actives have a fitted effect of over 55% in size
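Inverse agonism was detected as reduced cAMP-driven luciferase luminescence after 24 h compound treatment. The cells were HEK293 clones expressing constitutively active human GLP-1R with the reporter. Reporter-only and GPR119 cell lines served as counterscreen controls.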
GLS inhibitor: qHTS for Inhibitors of Glutaminase (GLS). Glutaminase kidney isoform, mitochondrial (Homo sapiens), O94925. GLS enzymatic activity, qHTS titration. Potency, µM (doses to about 45.5 µM), inactives show at the top dose activity change, negative = inhibition, hits mostly inhibitors. 410,000 compounds, 0.21% hits. AID 624170, 2012; further: on the % scale 0 is the no-effect control and ±100 the full control effect
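Read-out is an Amplex red fluorescence increase coupled through glutamate oxidase and HRP, measured before and after 30 min room-temperature incubation. hKGA is in 45 mM KH2PO4 (pH 8.2) with 0.02% Tween-20; glutamine added as 1mM solution.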
GRP78 ERSR act: qHTS for Inducers of the Endoplasmic Reticulum Stress Response (ERSR) in Human Glioma: qHTS; U87-MG GRP78 promoter luciferase reporter, 16 h; 420,000 compounds, 0.02% hits; Potency, µM, for the others: at the top dose activation, usual class: activators; further: series mostly up to about 76 µM; % of control where 0% means no effect; nearly all actives have a fitted effect of over 35% in size
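Stably transfected U87-MG human glioma cells carrying a GRP78-based luminescent sensor were seeded at 1000 cells/well, pin-dosed with compounds and incubated 16 h. Luciferase reagent was then added, and end-point luminescence was read after 10 min at room temperature.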
An asterisk follows results filed as active; i = inactive; ? = inconclusive; . = not tested or not shown; [ ] = remark or other dose. The call rests on the fitted dose curve; in most records, active means well fitted curve in the direction sought with a large enough effect; inconclusive means small, poorly fitted or top-dose-only effect, or another doubt; inactive means no such curve, though single readings can be large; an effect the other way counts as inactive or inconclusive. Potency means the concentration at half of the fitted maximal effect.

SMILES | ALOX12 inh | PTHR1 agonist | GLP-1R agonist | GLP-1R inv ag | GLS inhibitor | GRP78 ERSR act
NC(=O)CSc1n[nH]c2nc3c(c(=O)n12)C1(CCCCC1)Cc1ccccc1-3 | 4% | . | . | . | . | .
CCn1nc(NC(=O)CC(C)C)c2cc3cccc(C)c3nc21 | -9% | -24% | 1% | -1% | 0% | -5%
CCCN(CCC)C(=O)c1oc2ccccc2c1NC(=O)Cc1cccc(OC)c1 | 71% | -9% | 11% | 7.9µM* | 5% | -4%
Cc1cccc(CN(CC(=O)N/N=C/c2cccs2)S(=O)(=O)c2ccc(Cl)cc2)c1 | -3% | i | 2% | 8.9µM* | 1% | -5%
CCN1CCN(c2ncc3c(n2)CCN(Cc2cc(Br)cs2)C3)CC1 | 11µM* | -28% | . | 4.5µM* | 5% | -4%
O=C1CCC[C@@H]2C[C@@]3(C[C@@H]4CCN1[C@H]24)Nc1cc(Cl)c(Cl)cc1NC3=NCc1ccccc1 | -17% | i | 1% | 10µM* | -12% | 5%
CCC(NC(=O)C1CCOC1)C12CC3CC(CC(C3)C1)C2 (configuration not stated) | 0% | . | . | . | . | .
O=C(NC1CCCC1)C(c1ccsc1)N(C(=O)Cc1cccs1)c1ccc(F)cc1 (configuration not stated) | 12% | i | 4% | 17% | 0% | -4%
COc1ccc(OC)c(Nc2c3ccccc3nc3ccccc23)c1 | ? | i | 5% | 11µM* | -31% | -11%
O=C1COc2ccc(-c3ccncc3)nc2CN1Cc1ccc(C(F)(F)F)cc1 | -13%[176 µM] | . | . | . | . | .
Cc1ccc(-n2nc3c(=O)n(C(C)C(=O)NCCCc4ccccc4)nc(C)c3c2C)cc1 (configuration not stated) | -20% | -37% | 0% | 5µM* | 16% | -1%
CC1CCCN(C(c2cccs2)c2nnnn2Cc2ccccc2)C1 (configuration not stated) | -18% | -8%[57.5 µM] | 6% | 11µM* | 4% | -7%
Cc1ccc(S(=O)(=O)N2CCN(CC(=O)NC(C)(C)C)CC2)cc1C | 1% | . | . | . | . | .
Cc1ccc(-c2ccc(/C=C3\C(=O)ON=C3c3ccccc3)o2)c([N+](=O)[O-])c1 | 4.5µM* | -52%[57.5 µM] | -8% | 0% | 56% | -1%
C(=Nc1ccc(N2CCOCC2)cc1)c1c[nH]c2ccccc12 | ? | i | 4% | 46% | 11µM* | -1%
CCCCCn1nc(C(=O)Nc2cccc(OC)c2)c2ccccc2c1=O | 5% | . | . | . | . | .
Cc1c(CCOC(=O)c2ccc(Cl)cc2Cl)sc[n+]1CC(=O)c1ccc(Br)cc1 | ? | -38% | 5% | 10µM* | 5% | -2%
Fc1ccc(Nc2cncc(-c3ccsc3)c2)cc1Cl | 40µM* | -19% | 8% | 13% | -1% | 3%
O=C(NCCCN1CCCC1)c1ccc2c(Cl)c3c(nc2c1)CCCC3 | -15% | i | 12% | ? | ? | -3%
CCOC(=O)N1CCN(c2nc3ccccc3nc2C(C#N)C(=O)NC2CCCCC2)CC1 (configuration not stated) | 36% | . | . | . | . | .
CCc1cccc2c(C(C)=O)cn(CC(=O)NC3CC3)c12 | 32µM* | . | . | . | . | .
COc1ccc(-c2nc3cc(NC(=O)COc4cccc(C)c4)ccc3o2)cc1 | -8% | . | . | . | . | .
CCCCOc1ccc(CSC2=NCCN2)cc1[N+](=O)[O-] | -2% | -50% | -6% | 10µM* | 1% | -4%
COc1ccc(N2CC3CCC(C2)N3C(=O)c2ccc3c(c2)OCO3)cc1 | 12%[6.33 µM] | . | . | . | . | .
COc1cccc(-c2nnc3n2N=C(C(C)(C)C)CS3)c1 | -19% | -9% | -18% | 11µM* | 11% | -9%
SMILES | ALOX12 inh | PTHR1 agonist | GLP-1R agonist | GLP-1R inv ag | GLS inhibitor | GRP78 ERSR act
O=C(Nc1ccc2oc(=O)ccc2c1)c1ccccc1 | 16% | . | . | . | . | .
COc1ccc(-c2ccccc2[C@H]2[C@@H]3C=CC[C@@H](C)[C@@H]3C(=O)N2Cc2ccccc2)cc1 | -5% | -22% | 1% | 8.9µM* | 3% | -1%
Nc1nnnn1Cc1nnc(SCc2ccccc2F)n1-c1ccccc1 | 54% | . | . | . | . | .
N#Cc1cnn2c(C(F)F)cc(-c3ccccc3)nc12 | 61% | . | . | . | . | .
CCCCn1c(SCC(=O)c2cc(C)n(C3CC3)c2C)nc2cc(S(N)(=O)=O)ccc21 | -61% | . | . | . | . | .
Cc1nn(-c2ccc3nncn3n2)c2c1C(c1ccc(OC(C)C)cc1)CC(=O)N2 (configuration not stated) | 4% | . | . | . | . | .
Cc1ccc(Nc2nc(N)nc(CCl)n2)c(C)c1 | 22% | -75% | 15% | 4.5µM* | 0% | -6%
Cc1ccc(S(=O)(=O)N(Cc2ccccc2)c2ccccc2C(=O)Nc2ccccc2C(=O)NCc2ccco2)cc1 | 1% | -48% | -5% | 5µM* | -2% | -1%
C=C1CCN([C@@H](CC(C)C)C(=O)NCc2ccc(Cl)c(Cl)c2)S(=O)(=O)c2ccccc21 | -10% | -8% | -2% | 11µM* | -10% | -2%
COc1ccccc1N=CC=C1OC(C)(C)C(C)(C)O1 | ? | -17% | 0% | 2.2µM* | -1% | ?
N#Cc1ccc(NC(=O)COC(=O)c2ccccc2Oc2ccccc2)cc1 | -29% | . | . | . | . | .
COc1cccc(NC(=O)Cc2csc(COc3cccc(C)c3)n2)c1 | -30% | -14% | . | ? | -8% | 5%
CCC1CCc2sc(C(=O)NCC(c3ccccc3OC)N3CCCC3)cc2C1 (configuration not stated) | 145% | i | 19% | 5µM* | 0% | -4%
O=C(Sc1ccc(Sc2ccc(SC(=O)c3ccco3)cc2)cc1)c1ccco1 | 10% | . | . | . | . | .
C(=N\N=C\c1c[nH]c2ccccc12)/c1c[nH]c2ccccc12 | -6% | . | . | . | . | .
Nc1nc(-c2ccc(F)cc2)cs1 | -10% | i | 16% | 17% | -11% | -2%
COCC(C)NC(=O)c1cc2ccccc2oc1=O (configuration not stated) | 34% | . | . | . | . | .
